# Results reported in PubChem BioAssay.
# Unmarked numbers belong to inactive results. No rule for the calls is given here.
# Tested on: Aerobactin synthetase IucA (Klebsiella pneumoniae hvKP1)
# Experiment: Biochemical IucA enzyme inhibition primary screen of the Spectrum library (AID 1346200);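 also: 100% = wells without compound and 0% = wells lacking enzyme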
# Settings: malachite green pyrophosphate, A620, at 8 µM, active compounds read low
row,Structure (SMILES),activity remaining [%]
1,CON,103
2,CCc1c2c(nc3ccc(OC(=O)N4CCC(N5CCCCC5)CC4)cc13)-c1cc3c(c(=O)n1C2)COC(=O)[C@]3(O)CC,90
3,C/C=C(\C)C(=O)O[C@@H]1c2c(ccc3ccc(=O)oc23)OC(C)(C)[C@@H]1OC(C)=O,87
4,CS(=O)(=O)c1ccc(C2=C(c3ccccc3)C(=O)OC2)cc1,87.7
5,Oc1ccc(Cl)cc1Cc1cc(Cl)ccc1O,108
6,Nc1ccc(C(=O)Oc2ccccc2)c(O)c1,114
7,COc1ccc(-c2cc(=O)c3c(O)c(OC)c(OC)c(OC)c3o2)cc1OC,80.1
8,CCOC(=O)c1c(C)cc(O)cc1O,119
9,CC(C)CCCC(C)C1CCC2C3=CC[C@H]4C[C@@H](O)CC[C@]4(C)C3CC[C@@]21C (some centres undefined),114
10,Cc1cc(CC(=O)O)n(C)c1C(=O)c1ccc(Cl)cc1,77.2
11,CCC(C)(C)C(=O)O[C@H]1C[C@@H](C)C=C2C=C[C@H](C)[C@H](CC[C@@H]3C[C@@H](O)CC(=O)O3)[C@H]21,106
12,CC1=C2C(O)C(=O)OC3CC4C(C)(C)C(=O)C=C[C@]4(C)C(CC1)[C@]23C (some centres undefined),109
13,CC(=O)O[C@H]1CC[C@]2(C)C3=CC(=O)[C@@]4(C)C(C[C@@H]5OC6(OCC(C)CC6Br)[C@@H](C)[C@@H]54)C3CC[C@H]2C1 (some centres undefined),117
14,CC(=O)OCC(=O)[C@@]1(O)CCC2C3CCC4=CC(=O)CC[C@]4(C)C3C(=O)C[C@@]21C (some centres undefined),120
